# The campaign covered roughly 340,000 compounds. About 270 (0.079%) were called active.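 How the source made its calls: active means activation above a cutoff set at the mean over all compounds plus 3 SD (cut at about 18% in these data); inactive means the rest.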 What follows is part of a selection rich in actives, with near analogues and random picks from the rest.
# Biological target: cAMP-dependent protein kinase catalytic subunit beta (Homo sapiens) + cAMP-dependent protein kinase type II-beta regulatory subunit (Homo sapiens) (UniProt P22694+P31323)
# Test: compounds dissociating PKAc from R2B subunit – biochemical, fluorescence polarization, Cy5-IP20, human, primary screen (AID 504700);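 further: higher means more holoenzyme dissociation and a rise in polarization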
# Details: PKA-R2B holoenzyme dissociation, at 11.4 µM, active compounds read high, 0% DMSO only, 100% 113 µM cGMP, R2B truncated from residue 108, S112A mutant
# Chain of cAMP-dependent protein kinase catalytic subunit beta (Homo sapiens) + cAMP-dependent protein kinase type II-beta regulatory subunit (Homo sapiens) (P31323 whole entry, looked up, other chains not shown): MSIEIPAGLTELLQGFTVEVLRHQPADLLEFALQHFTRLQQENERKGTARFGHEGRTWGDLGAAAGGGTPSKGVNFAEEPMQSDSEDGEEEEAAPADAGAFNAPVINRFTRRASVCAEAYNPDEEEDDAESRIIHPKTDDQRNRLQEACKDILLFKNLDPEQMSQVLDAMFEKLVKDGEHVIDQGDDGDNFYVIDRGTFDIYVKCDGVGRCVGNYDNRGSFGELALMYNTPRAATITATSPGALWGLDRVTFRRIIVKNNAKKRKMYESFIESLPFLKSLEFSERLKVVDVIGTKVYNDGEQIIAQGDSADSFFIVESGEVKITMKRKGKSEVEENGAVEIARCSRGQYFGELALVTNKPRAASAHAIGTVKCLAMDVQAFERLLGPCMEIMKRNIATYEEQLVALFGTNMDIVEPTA
row,Compound,activation
1,O=C1OCCC1=COCCCCOC=C1CCOC1=O,3.03% (inactive)
2,COc1ccc(CC(NC(C)=O)C(=O)NC2CCN(C(=O)c3ccc(Cl)cc3)CC2)cc1 (configuration not stated),19.4% (active)
3,Cc1cccc(C)c1NC(=O)CNC(=O)c1ccc(N2CCOCC2)c([N+](=O)[O-])c1,-5.41% (inactive)
4,CC(=O)Nc1ccc2nc(NC(=O)CS(=O)(=O)c3ccc(F)cc3)sc2c1,-8.48% (inactive)
5,COc1ccc(C/C(C)=N/NC(=O)c2ccncc2)cc1,18.7% (active)
6,Cc1cccc(C(=O)NC2CCN(CC(=O)Nc3cccc(Cl)c3)CC2)c1,-3.65% (inactive)
7,O=C(CNC(=O)c1ccco1)OCC(=O)c1ccccc1,3.42% (inactive)
8,C=CCOc1ccccc1CNn1c(C)n[nH]c1=S,10.7% (inactive)
9,C[C@H]1Cn2cnc(C(=O)N[C@H](C)c3ccccc3)c2C(=O)N1,1.6% (inactive)
10,Cc1ccc(-c2ccc(C3=CC(=O)CC(C)(C)C3=O)cc2)cc1,9.99% (inactive)
11,COc1cc2nnn(-c3ccncc3)c2cc1OC,5.36% (inactive)
12,CC(=O)NC(Cc1ccc(F)c(F)c1)C(=O)NC1CCN(C(=O)c2ccc(C)cc2)CC1 (configuration not stated),-1.79% (inactive)
13,O=C(CCN1CCCCC1)Nc1ccc(F)c(F)c1,-4% (inactive)
14,O=C(COC(=O)Cc1ccc(Cl)cc1Cl)NCc1ccco1,-1.41% (inactive)
15,O[C@H]1C[C@H](c2ccc(Cl)cc2)N(Cc2cccs2)C[C@@H]1n1cc(C2CC2)nn1,-5.34% (inactive)
16,Nc1cccc(OCCCCCOc2cccc(N)c2)c1,5.43% (inactive)
17,O=NN(CCCl)C(=O)NCCc1cccc[n+]1[O-],-9.83% (inactive)
18,Cc1sc2nc(-c3ccccc3F)oc(=O)c2c1C,-7.56% (inactive)
19,CCOc1ccc(S(=O)(=O)NCCC(=O)NNC(=O)c2ccc(F)cc2)cc1,-0.05% (inactive)
20,Cc1noc(C)c1NC(=O)N(C)C[C@@H]1Oc2cc(Br)ccc2S(=O)(=O)N([C@@H](C)CO)C[C@H]1C,-6.5% (inactive)
21,O=C(OCc1cn([C@@H]2C[C@H](c3ccc(Cl)cc3)N(Cc3cccs3)C[C@H]2O)nn1)c1ccccc1,-14.6% (inactive)
22,COCOCCn1cc(CN2CCS(=O)(=O)N(Cc3ccc(-c4ccc(OC)cc4)cc3)C(CC(C)C)C2=O)nn1 (configuration not stated),-14.1% (inactive)
23,Cc1cc(/C=C2/SC(=O)N(CC(=O)N3CCCC3)C2=O)c(C)n1C,2.6% (inactive)
24,C[C@@H]1CN([C@@H](C)CO)C(=O)c2cc(NS(C)(=O)=O)ccc2O[C@@H](C)CCCCO[C@H]1CN(C)C(=O)Nc1ccc2c(c1)OCO2,3.71% (inactive)
25,CNC(=O)c1ccc(CN(C)C(=O)c2cc(C3CC3)nc3c2cnn3C(C)C)cc1,-10% (inactive)
26,Cc1ccc(C(=O)N[C@H](C(=O)N2CCN(c3ncccn3)CC2)C(C)C)cc1,-3.29% (inactive)
27,O=C(CNC(=O)c1ccccc1)NCC(=O)OCc1ccc(Cl)cc1,-2.62% (inactive)
